The whole screen tested about 320,000 compounds, of which about 2,100 (0.66%) were called active. Inconclusive results (about 53%) are left out. Calls follow the shape of the dose curve; as a rule, active = well fitted inhibition curve with a large enough effect in the signal ratio, with a control signal flat (not every such curve was filed as active); inconclusive = small, poorly fitted or top-dose-only effect, or effect the other way, or a change in a side signal; inactive = flat fitted curve, though single readings scatter; the % refers to the signal ratio. The entries come from a sample that favours actives as a whole.
Experiment: qHTS Assay for Lipid Storage Modulators in Drosophila S3 Cells;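 as to cell number change: cells counted by Cell Tracker Red CMTPX staining in the red channel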; as to lipid storage change, negative = inhibition: % is scaled to controls: 0 for no effect and ±100 for the full control effect
Details: BODIPY lipid droplet fluorescence, 18-24 h, cells fed with added oleic acid; cell number change: measured here: cell count max response; series mostly up to 46.1 µM; lipid storage change, negative = inhibition: at the top concentration
Method in brief: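 Drosophila S3 cells got compounds at several concentrations plus oleic acid (400 uM solution). Laser-scanning cytometry with 488 nm excitation read lipid droplets at 500-530 nm and cells at 575-640 nm. Percent activity was relative to 20 uM Triacsin C.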
For `COC(=O)c1ccccc1CSc1nsc(C)c1C#N`, the Potency was 9.2 µM (active) and the cell number change was 26.2%. In the case of `Cc1ccc(S(=O)(=O)Nc2nnc(CC(C)(C)C)s2)cc1`, the “lipid storage change, negative = inhibition” value is reported as -22.4% (inactive) and the cell number change is reported as -2.43%. For `COc1ccc(Cl)cc1C(=O)NNC(=O)c1cccnc1`, the “outcome” value was “inactive”. In the case of `O=C(COC(=O)c1ccc(OC(F)F)cc1)NCCNC(=O)COC(=O)c1ccc(OC(F)F)cc1`, the “lipid storage change, negative = inhibition” value is reported as 1.33% (inactive) and the cell number change is reported as -4.4%. In the case of `CC(C)(Cc1nc2ccccc2[nH]1)C(=O)O`, the Potency is reported as 23.1 µM (active) and the cell number change is reported as -19.5%. For `CCn1cc(CN2CCC(n3nccc3NC(=O)c3ccc(OC)cc3)CC2)cn1`, the “lipid storage change, negative = inhibition” value was 3.07% (inactive) and the cell number change was -5.94%. For `COCCCn1c(C)nnc1-c1cnn(-c2ccccc2)c1N`, the “lipid storage change, negative = inhibition” value was 10.4% (inactive) and the cell number change was 22.6%. With `O=C(Nc1ccccc1C(=O)O)c1ccc(Cl)c(S(=O)(=O)N2CCOCC2)c1` the “lipid storage change, negative = inhibition” value was -15.9% (inactive) and the cell number change was -21%. For `Cn1ccsc1=NC(=O)c1cccc(OC(F)F)c1`, the “lipid storage change, negative = inhibition” value was 26.6% (inactive) and the cell number change was -7.04%. With `Cc1cc(Cl)ccc1NC(=O)CN1CCN(C(=O)c2ccco2)CC1` the Potency was 4.61 µM (active) and the cell number change was 2.78%. In the case of `COc1cccc(/C=N/NC(N)=S)c1OCc1cccc(Cl)c1`, the Potency is reported as 8.2 µM (active) and the cell number change is reported as 0.0836%. In the case of `CCN(CC)C(c1ccc(F)cc1)c1nnnn1CC1CCCO1` (stereo not given), the Potency is reported as 18.4 µM (active) and the cell number change is reported as 4.03%. With `Cc1cccc(C(=O)Nc2ccc(O)cc2)c1` the “lipid storage change, negative = inhibition” value was -0.178% (inactive) and the cell number change was 4.55%. With `CCc1nnc(NC(=O)C2CC(=O)N(C3CCCC3)C2)s1` (stereo not given) the “outcome” value was “inactive” and the cell number change was 8.4%. With `COc1cc(NC(=O)c2ccc(Br)cc2)c(OC)cc1NC(=O)c1ccccc1` the Potency was 18.4 µM (active) and the cell number change was -19.9%. For `Cc1ccc(C(=O)NCCNC(=O)c2ccco2)cc1C`, the “outcome” value was “inactive” and the cell number change was 19.6%. With `C=CCn1c(=N)n(CC(=O)OCC)c2ccccc21` the “lipid storage change, negative = inhibition” value was -3.21% (inactive) and the cell number change was 2.48%. With `CC(=O)c1cccc(NC(=O)CN(C2CCCCC2)S(C)(=O)=O)c1` the “outcome” value was “inactive”. In the case of `Cc1cccc(C(=O)Nc2ccc(C(=O)/C=C/c3ccncc3)cc2)c1`, the Potency is reported as 6.51 µM (active) and the cell number change is reported as -3.72%. In the case of `O=C(CSc1nnnn1C1CCCCC1)Nc1ccc(F)cc1`, the “lipid storage change, negative = inhibition” value is reported as 0.247% (inactive) and the cell number change is reported as -9.49%. For `CCOC(=O)C(C)(C)N(Cc1cccc(C)c1)S(=O)(=O)c1cccc([N+](=O)[O-])c1`, the “lipid storage change, negative = inhibition” value was -28.1% (inactive) and the cell number change was -5.11%. For `Cc1ccc2[nH]c(O)c(N=NC(N)=S)c2c1`, the “lipid storage change, negative = inhibition” value was -0.73% (inactive) and the cell number change was 9.04%. For `Cc1ccccc1OCCC(=O)Nc1ccccc1C(=O)N1CCCCC1`, the Potency was 5.8 µM (active) and the cell number change was -4.28%. With `CCOC(=O)/C(=N\NC(=O)c1ccccc1)c1ccccc1` the “lipid storage change, negative = inhibition” value was -1.81% (inactive) and the cell number change was 17.6%. In the case of `O=C1C(=O)N(CCN2CCOCC2)C(c2ccccn2)/C1=C(/O)c1ccc(Cl)cc1` (stereo not given), the “outcome” value is reported as “inactive” and the cell number change is reported as 8.56%. For `COc1ccc(C)cc1NC(=O)c1ccccc1NS(=O)(=O)c1cccc2cccnc12`, the “lipid storage change, negative = inhibition” value was 1.11% (inactive) and the cell number change was -4.79%. For `O=C1Cc2ccccc2C(=O)N1c1ccccc1`, the Potency was 10.3 µM (active) and the cell number change was 9.57%. With `CCOC(=O)N1CCN(CC(O)COc2ccccc2[N+](=O)[O-])CC1` (stereo not given) the “lipid storage change, negative = inhibition” value was 12.5% (inactive) and the cell number change was 10.6%. For `COc1ccccc1-n1c(-c2ccc(F)cc2)coc1=O`, the “lipid storage change, negative = inhibition” value was 8.23% (inactive) and the cell number change was 9.35%. In the case of `CCOc1ccccc1OCCn1ncc2ccc(OC)c(OC)c2c1=O`, the “lipid storage change, negative = inhibition” value is reported as -3.25% (inactive) and the cell number change is reported as 16.5%. In the case of `COc1ccc(OCC(NS(=O)(=O)c2ccc(-n3cnnn3)cc2)C(C)C)cc1` (stereo not given), the Potency is reported as 0.13 µM (active). In the case of `C=C(C)Cn1c(CN(C)Cc2ccccc2)nc2c1c(=O)n(C)c(=O)n2C`, the Potency is reported as 0.92 µM (active) and the cell number change is reported as -21.1%. For `O=C(NNc1c2ccccc2nc2ccccc12)c1ccc(O)cc1`, the Potency was 16.4 µM (active) and the cell number change was -16.9%. With `CC(C)(C)c1nc(SCC(=O)Nc2ccc3c(c2)OCCO3)c2ccccc2n1` the Potency was 18.4 µM (active) and the cell number change was -25.4%. With `COc1ccc(CC(=O)Nc2ccc(-c3noc(-c4ccc(Cl)cc4)n3)cc2)cc1` the “outcome” value was “inactive” and the cell number change was -6.7%. With `COc1ccc(S(=O)(=O)NCC2CCCN(C(=O)CC3CCCC3)C2)cc1` (stereo not given) the “lipid storage change, negative = inhibition” value was -12% (inactive) and the cell number change was -9.37%. For `c1ccc(-c2csc3ncnc(N4CCOCC4)c23)cc1`, the “lipid storage change, negative = inhibition” value was -7.17% (inactive) and the cell number change was -6.12%. For `Fc1cccc(COc2ccccc2CNc2ccccc2)c1`, the “lipid storage change, negative = inhibition” value was -3.76% (inactive) and the cell number change was -10%. In the case of `CC(=O)Nc1sc(NC(=O)c2ccc([N+](=O)[O-])cc2)nc1-c1cccs1`, the “outcome” value is reported as “inactive” and the cell number change is reported as 7.62%. With `CCn1c(SCC(=O)N2CCCC2)nc2ccccc2c1=O` the “lipid storage change, negative = inhibition” value was 8.17% (inactive) and the cell number change was -13.8%. For `CC(/C=C/c1ccccc1)=N/NC(=O)c1cnccn1`, the “outcome” value was “inactive” and the cell number change was 9.37%. For `C=CCn1c(SCc2ccc3c(c2)OCO3)nc2scc(-c3ccco3)c2c1=O`, the “lipid storage change, negative = inhibition” value was 34.4% (inactive) and the cell number change was -2.61%. For `CCCCN(C(=O)c1cccc(S(=O)(=O)N2CC(C)OC(C)C2)c1)c1c(N)n(CC(C)C)c(=O)[nH]c1=O` (stereo not given), the “lipid storage change, negative = inhibition” value was 17% (inactive). With `O=C1CCCN1CCCNC(=S)Nc1ccccc1` the “lipid storage change, negative = inhibition” value was 15.3% (inactive) and the cell number change was -7.97%. In the case of `Cc1nc(SCC(=O)N(C)Cc2ccco2)c2c(C)c(C)sc2n1`, the “lipid storage change, negative = inhibition” value is reported as 14.1% (inactive) and the cell number change is reported as -25.2%. For `Cc1ccc(S(=O)(=O)NC(=O)Nc2ccc(OC(F)F)cc2)cc1`, the “lipid storage change, negative = inhibition” value was -3.81% (inactive) and the cell number change was 7.38%. With `Cc1cc(C)c2nc(N3CCCC(C(=O)NCCN4CCOCC4)C3)sc2c1` (stereo not given) the “outcome” value was “inactive” and the cell number change was -0.96%. In the case of `COc1ccccc1CCC(=O)OC(C)C(=O)Nc1c(C)n(C)n(-c2ccccc2)c1=O` (stereo not given), the “lipid storage change, negative = inhibition” value is reported as -5.33% (inactive). In the case of `Cc1ccc(OCC(O)CN2CCN(CCO)CC2)c(C)c1` (stereo not given), the “lipid storage change, negative = inhibition” value is reported as -4.99% (inactive) and the cell number change is reported as 3.63%. In the case of `CCc1ccccc1N(CC(=O)NCc1ccco1)C(=O)CCC(=O)Nc1nccs1`, the “outcome” value is reported as “inactive” and the cell number change is reported as 6.09%.

Source: PubChem BioAssay AID2685 (National Center for Advancing Translational Sciences (NCATS), 2010)
Potency is read from the fitted curve at half-maximal effect.
